Pf growth 48h: P. falciparum growth inhibition at 48 hours (one generation); P. falciparum luciferase growth in erythrocytes, 48 h; Potency, µM (titrated, usually from 28.7 µM), most hits filed as inhibitors; hit rate 5.9% among 310,000; AID 504832
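Read-out is firefly luciferase luminescence from an integrated reporter in P. falciparum, so falling signal marks reduced parasite growth. Infected erythrocytes were at 2% hematocrit and 0.1% parasitemia (final) in Albumax-supplemented RPMI 1640.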
Pf growth 96h: inhibits malaria parasite growth, 96 h; P. falciparum luciferase reporter growth, 96 h; Potency, µM (top dose mostly 28.7 µM), usual class: inhibitors; hit rate 6.9% among 320,000; AID 504834
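Compounds incubated with erythrocytes infected by luciferase-expressing P. falciparum (2% hematocrit, 0.05% parasitemia final) for 96 hours, 37 C in 5% CO2. Growth inhibition scored as decreased luciferase luminescence.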
HCMV inh: human cytomegalovirus inhibition; AID 1259415; hit rate 4.5% among 410,000; activity change, negative = inhibition, % at 57.5 µM; HFF cells, HCMV-luciferase reporter, 72 h; active compounds read low; in the data active means activity change below about -60%; inconclusive means no clear call, values can overlap the other calls; inactive means above about -39%
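Cell-based, HFFs, 1000 cells/well, 16 h 37C; cpds in DMSO + HCMV-luc, MOI 1 PFU/cell; 72 h 37C; OneGlo luminescence after 5 min RT; norm. to buffer vs Salinomycin 10uM.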
LASV entry inh: inhibitors of Lassa virus binding or cell entry; hit rate 1.2% among 300,000; Potency, µM (top dose mostly 37.9 µM), most hits filed as inhibitors; Lassa virus pseudotype entry inhibition, cell reporter; calls by dose curve; tested in HEK293 cells; further: nearly all actives have a fitted effect of over 50% in size
HCV inhibitor: blocks hepatitis C virus. hit rate 3.4% among 340,000. Huh7.5.1 HCVcc-Cre infection, luciferase reporter, 44 h. Potency, µM (highest dose often 41.8 µM), most hits filed as inhibitors. AID 651820
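Cells seeded at 1,000/well and cultured 4 h, then compounds added followed by HCVcc-Cre virus (~0.5 moi). After 44 h further culture, luciferase substrate was added, plates held 15 min at room temperature, and luminescence read for 15 sec.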
MARV entry inh: inhibitors of Marburg virus binding or cell entry; Marburg virus pseudotyped entry inhibition, cell reporter; Potency, µM (doses to about 37.8 µM), usual class: inhibitors; hit rate 1.8% among 300,000; calls by dose curve; tested in HEK293 cells
Numbers stand for hits; - = inactive; ? = inconclusive; . = not tested or not shown; [ ] = dose if it differs, or a comment. Most compounds without a hit are left out; they make up all but 14% or so of the library. Unless noted, the call rests on the fitted dose curve; in most records, active means well fitted inhibition curve with a large enough effect; inconclusive means small, poorly fitted or top-dose-only effect, or another doubt; inactive means no such curve, though single readings can be large or run the other way.

SMILES	Pf growth 48h	Pf growth 96h	HCMV inh	LASV entry inh	HCV inhibitor	MARV entry inh
COC(=O)C1=C(C)N=C2SC(C#N)=C(N)N2C1c1cc(OC)c(OC)c(OC)c1 (stereo not drawn)	?	?	-	-	-	-
Cc1cc(Cl)ccc1C1=CC(=O)C[C@H](c2ccc(F)cc2)C1	?	?	-	.	-[8.37 µM]	.
CC(C)(C)n1nnnc1C(c1cc2ccccc2o1)N(Cc1ccccc1)Cc1ccccc1 (stereo not drawn)	.	.	-86.8	.	.	.
COc1ccc(-c2nc3c4ccccc4ccn3c2CN2CCCCC2)cc1OC	?	?	-	.	11.2µM	.
COC(=O)c1c(NC(=O)CCl)sc(C(=O)N2CCOCC2)c1C	?	-	-	?	?	?
CC1CCCC=CC2CC(OC(=O)CN(C)C)CC2C(O)C=CC(=O)O1 (stereo not drawn)	.	.	-98	1.4µM	0.56µM	?
COc1ccc(-c2cc(C(=O)Nc3cccc(C(C)=O)c3)no2)cc1OC	.	.	-	-	.	-
Cc1ccc2c(Cl)cc(Cl)c(OCC(=O)Nc3cccc(S(=O)(=O)N(C)C)c3)c2n1	-	-	-	-	?	-
C=CCNC(=O)C1CCN(c2ccc(S(=O)(=O)N3CCOCC3)cc2Cl)CC1	9.3µM	-	-	-	-	-
CN1c2ccc([N+](=O)[O-])cc2N(C)C1(C)c1ccccc1 (stereo not drawn)	11.7µM	-	-	-	?	?
O=C(NNC(=O)c1cc(OCC(F)(F)F)ccc1OCC(F)(F)F)c1cccc(C(F)(F)F)c1	14.7µM	?	-	-	?	-
CCc1ccc2c(c1)C(c1ccc([N+](=O)[O-])cc1)=NNC(c1ccc(Br)cc1)=N2	9.3µM	-	-	-	-	-
O=C(NCc1cccs1)c1cccc2c(-c3cccnc3)coc12	.	.	-	.	.	.
CCN(CC)c1ccc(NC(=O)C2CCN(S(=O)(=O)c3ccc4c(c3)oc(=O)n4C)CC2)c(C)c1	.	.	-	-	.	-
CCOC(=O)N1CCC(NC(=O)c2cnn(-c3cccc(C)c3)c2-n2cccc2)CC1	.	.	-	-	.	.
Cc1cc(C)cc(NC(=O)Cn2c(=O)n(-c3cc(C)cc(C)c3)c(=O)c3oc4ccccc4c32)c1	.	.	-60.7	-	.	.
CC(=O)Oc1ccc(Cn2c(C)c(C(=O)NCc3cccc(C(F)(F)F)c3)sc2=O)cc1	.	.	-	.	.	.
O=S(=O)(Nc1cccc(-c2ccc(N3CCOCC3)nn2)c1)c1ccc(F)c(C(F)(F)F)c1	.	.	-	-	.	.
CCc1ccc(NC(=S)Nc2cccc3cnccc23)cc1	?	?	-	?	10µM	?
O=C(Nc1cnn(Cc2ccc(F)cc2)c1)c1cc(-c2cccs2)on1	.	?	-	-	8.91µM	-
CCOc1ccc2nc(NC(=O)CN3CCC(n4nnc5cc(F)ccc54)CC3)sc2c1	?	-	-68	?	?	?
CCOC(=O)c1c(NC(=S)Nc2ccccc2)sc2c1CCN(CCc1ccccc1)C2	13µM	2.3µM	.	.	.	-
CC1=C(c2ccccc2)C(=O)C(C)(C)CC1=O	.	.	-	.	.	.
CCCCOc1ccc(CNC(=O)c2ccc(NC(=O)N3CCCCc4ccccc43)cc2)cc1	.	.	-	-	.	.
C=CCNC(=O)[C@H]1C=C(OC)C(=O)C[C@H](c2ccccc2)[C@H]1C	.	.	.	.	.	-
SMILES	Pf growth 48h	Pf growth 96h	HCMV inh	LASV entry inh	HCV inhibitor	MARV entry inh
CCCNC(=O)c1cc(Cl)c(NC(=O)C2=CSCCO2)cc1OC	-	-	-	.	?	.
COc1ccc(OC)c(/C=C/C(=O)c2ccc3c(c2)OCCO3)c1	-	-	-100	.	?	.
Cc1ccc(O)c(NC(=O)CSc2n[nH]c(-c3ccccc3)n2)c1	-	?	-83	.	11µM	.
Cc1ccccc1NC(=O)CSc1nc(-c2cccs2)nc2cc(=O)[nH]n12	?	-	-	-	.	.
COc1cc(/C=C(\C#N)C(=O)NCC2CCCO2)ccc1O (stereo not drawn)	-	-	-	-	-	-
O=C(c1ccc(F)cc1)n1nc(-c2ccccc2)nc1NCc1ccco1	.	.	-	-	.	?
O=C(Cn1ncc2c3ccccc3n(Cc3ccccc3)c2c1=O)N1CCN(c2ncccn2)CC1	?	?	.	?	10µM	?
Cc1cc(C([O-])=C(C(=S)Nc2ccc(F)cc2)[n+]2ccccc2)c(C)n1-c1ccc(F)cc1	.	.	-	-	.	-
COC(=O)c1ccc(/C=C2/SC(=S)N(CCCC(=O)Nc3ccccn3)C2=O)cc1	?	-	-85	-	-	?
COc1ccc(CCNC(=O)CCCN2C(=O)c3ccccc3C2=O)cc1	-	-	-81	-	-	-
Cc1cccc(Nc2nc(N)nc(CN3CCN(Cc4ccc5c(c4)OCO5)CC3)n2)c1	?	13µM	-	-	-	-
Cc1ccc(NC(=S)N2CCN(S(C)(=O)=O)CC2)cc1	-	10µM	-	-	-	-
Cc1cccc(C(=O)Nc2cc3c(cc2C)n(C)c(=O)n3C)c1	.	.	-	-	.	.
Cc1ccc(C)c(NC(=O)CCN2CCOCC2)c1	-	?	-	-	-	?
CN1C=C/C(=C\c2cc[n+](C)c3ccccc23)c2ccccc21	?	12µM	-100	.	4.5µM	.
